Drawing on PubChem BioAssay (NCI), this text covers growth for ten compounds.

Structures are written as SMILES. Where “and” joins values, the source holds several entries; their conditions need not be identical. Equal entries are not always repeated. About 83,000 compounds went through this panel and 20% of them were active in at least one assay; those are over-represented in the sample as a whole.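 Growth was measured after 48 h exposure to one concentration of compound in 96-well plates. Values under 10 count as active.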 A number with no mark means an inactive call. Calls of active or inactive are those of the source.

This assay has as its system MDA-MB-468 breast. The assay can be described thus: NCI-60 one-dose screen, 48 h (100 = growth as untreated, 0 = no growth, -100 = all killed). The following applies: 10 µM unless noted.
In the case of `CCN(C(=O)CN1CCN(c2cc3c(cc2F)c(=O)c(C(=O)O)cn3CC)CC1)c1nc(-c2ccccc2)cs1`, the growth is -7.7% (active).
In the case of `Cc1ccc(C(=O)N/N=C/c2cccc([N+](=O)[O-])c2)cn1` it was 89.5%; in that of `Cn1cc(-c2cc(N)n3nc(-c4cn(C)c5ccc(Cl)cc45)cc3n2)c2cc(Cl)ccc21`, 96.3%; in that of `Nc1ccc2c(O)cc(S(=O)(=O)O)cc2c1`, 110%.
As for `O=C(Nc1nc(-c2ccccc2)cs1)c1cc(O)c(O)c(O)c1`, the figure is 46.3%; as for `CCCCCCCCCCCCCCCCC1CC(=O)OC1=O` (stereo not given), 119%; as for `O=C(/C=C/c1ccco1)Nc1ncc(Cc2cc(Cl)ccc2Cl)s1`, 14.6%.
For the compound `CC1(C)CC[C@]23CC[C@]4(C)[C@H](CC[C@@H]5[C@@]6(C)CCNCC(C)(C)[C@@H]6CC[C@]54C)[C@H]2[C@H]1OC3`, the growth was 65.4%.
In the case of `CCOC(=O)/C=C(/C)Sc1cc(O)c2ccccc2c1O` it was 29.9%.
On to `O=C(N/N=C/c1ccccc1)N/N=C/c1ccccc1`, for which the growth is 108% and 96.4%.
